HADH2 inhib = HADH2 (human) dehydrogenase inhibition; Q99714; recombinant HADH2, NADH fluorescence, beta-hydroxybutyryl-CoA; Potency, µM (doses to about 57.1 µM), without a hit: at the top dose activity change, negative = inhibition, hits mostly inhibitors; 73,000 compounds, 3.4% hits; AID 886; also: potency is read from the fitted curve at half-maximal effect; % is scaled to controls: 0 for no effect and ±100 for the full control effect; nearly all actives have a fitted effect of over 60% in size
Target sequence (Q99714 whole entry, looked up, one chain of several): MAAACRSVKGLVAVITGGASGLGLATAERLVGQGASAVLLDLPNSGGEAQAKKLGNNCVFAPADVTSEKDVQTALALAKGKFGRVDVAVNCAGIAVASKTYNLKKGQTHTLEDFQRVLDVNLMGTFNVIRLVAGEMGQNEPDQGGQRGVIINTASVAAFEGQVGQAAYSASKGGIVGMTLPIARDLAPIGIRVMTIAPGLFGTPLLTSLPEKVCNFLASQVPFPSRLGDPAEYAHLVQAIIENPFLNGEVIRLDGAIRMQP
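20 nM HADH2 + cpd, 15 min RT; add 1 mM NAD+/90 uM beta-hydroxybutyryl-CoA; kinetic fluorescence 360/450 nm, 4 min. Tris-HCl pH 9.0, 0.01% Tween-20.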
HSD17B inh = HSD17B dehydrogenase inhibition; recombinant HSD17B10, NADH fluorescence kinetic; AID 893; Potency, µM (titrated, usually from 57.1 µM), for inactives: at the highest dose activity change, negative = inhibition, actives largely listed as inhibitors; 75,000 compounds, 7.6% hits;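 also: the protocol describes HADH2 (HSD17B10) and not the HSD17B4 of the title; potency is read from the fitted curve at half-maximal effect; % is scaled to controls: 0 for no effect and ±100 for the full control effect; nearly all actives have a fitted effect of over 70% in size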
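Activity followed as NADH fluorescence increase (ex 360, em 450 nm) every 30 seconds for 4 min, using final 90 uM beta-hydroxybutyryl CoA and 1 mM NAD+. Recombinant His-tagged enzyme, 20 nM, pH 9.0 Tris buffer, 15 min compound preincubation.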
4MU fluor = compound fluoresces in the 4-MU spectral region. compound autofluorescence, 340/450 nm, 4-MU equivalents; active compounds read high. max dye-equivalent concentration, M. 59,000 compounds, 11% hits; in the data active = max dye-equivalent concentration above about 10 nM; inconclusive = mostly about 1.1 nM to 9.6 nM
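Intrinsic fluorescence at 340/450 nm (ex/em) was read after 15 min at room temperature in pH 8.0, 100 mM Tris. Each compound concentration expressed as 4-MU-equivalent concentration from a six-point 4-MU standard series on each plate.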
CRE Fsk mod = alters forskolin-stimulated CRE reporter signaling in CHO cells. CHO CRE-bla reporter (cAMP response element driving beta-lactamase), forskolin EC10, beta-lactamase ratio. Potency, µM (doses to about 38.2 µM), without a hit: at the highest dose activity change, negative = inhibition, usual class: activators. 71,000 compounds, 2.5% hits; active = well fitted activation curve with a large enough effect in the signal ratio, with a control signal flat, not every such curve was filed as active; inconclusive = small, poorly fitted or top-dose-only effect, or effect the other way, or a change in a side signal; the % refers to the signal ratio; also: potency is read from the fitted curve at half-maximal effect; % of control where 0% means no effect
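Modulation of forskolin-driven signalling is measured in CHO cells carrying a CRE-controlled beta-lactamase reporter. Cells are stimulated with EC10 NKH 477 in the presence of titrated compound for 3 h at 37 °C, then loaded with CCF4 for 2 h at room temperature.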
AID923 = qHTS Assay for Allosteric/Competitive Inhibitors of Caspase-1: Spectroscopic Profiling in AFC Spectral Region. compound fluorescence, AFC spectral region (405/520 nm). 75,000 compounds, 1.1% hits. AID 923, 2007. Potency, µM (doses to about 57.5 µM), inactives show top-dose fluorescence increase, actives largely listed as activators; also: potency is read from the fitted curve at half-maximal effect; 0% is about no effect
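Baseline compound fluorescence (AFC region, 405 nm ex/520 nm em) taken from the intercept of kinetic reads with 50 nM caspase-1 and 5 uM Ac-WEHD-AFC; normalized to an on-plate AFC standard curve; compounds titrated up to 57 uM.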
A350 fluor = compounds fluorescent in Alexa 350 spectral region. max dye-equivalent concentration, M. 59,000 compounds, 11% hits. AID 590. Compound autofluorescence, 340/450 nm, Alexa 350 dye-equivalents; active compounds read high; in the data active = max dye-equivalent concentration above about 10 nM; inconclusive = mostly about 1.1 nM to 9.6 nM
Active calls of the source: *; i = inactive; ? = inconclusive; · = no result shown; ! = not active in a repeat; [ ] = dose if it differs, or a comment. Compounds with a hit are over-represented: about 14% of the library has one in this group of screens. Unless noted, calls follow the shape of the dose curve; as a rule, active = well fitted curve in the direction sought with a large enough effect; inconclusive = small, poorly fitted or top-dose-only effect, or another doubt; inactive = no such curve, though single readings can be large; an effect the other way counts as inactive or inconclusive.

SMILES | HADH2 inhib | HSD17B inh | 4MU fluor | CRE Fsk mod | AID923 | A350 fluor
CO[C@]1(NC(=O)C2SC(=C(C(N)=O)C(=O)O)S2)C(=O)N2C(C(=O)O)=C(CSc3nnnn3C)CS[C@H]21 (stereo not given in full) | -16%[25.6 µM] | 5%[25.6 µM] | i | -2%[17.1 µM] | -2%[25.7 µM] | i
Cc1cc(O)c2c(c1)C(=O)c1cccc(O)c1C2=O | -1% | -23% | · | 3% | 5% | ·
O=C(c1cnccn1)N1CCC2(CCCN(C(c3ccccc3)c3ccccc3)C2)CC1 | 10% | -10% | i | ? | 1% | i
O=P(c1ccccc1)(c1ccccc1)C(O)c1ccco1 (stereo not given) | ? | 10µM* | · | 2% | -2% | ·
NC(=O)c1ccsc1NC(=O)COC(=O)c1ccccc1NCc1ccco1 | ? | 25µM* | 4.4e-07M* | -3% | -1% | 4.5e-07M*
COCc1nnc(NC(=O)C(C)C)s1 | -3% | 5% | 3.2e-08M* | 10% | 2% | 2.9e-08M*
O=C(Oc1ccccc1)N1CCC2(CCCN(c3ccc(-c4ccccc4)cc3)C2)CC1 | -6% | ? | i | -4% | 3% | i
C[C@]12CCC3c4ccc(O)cc4CCC3C1CCC2OC(=O)CCC1CCCC1 (stereo not given in full) | · | 0% | · | · | 0% | ·
Cc1ccsc1C1NC(=O)c2c(sc3c2CCCC3)N1 (stereo not given) | · | · | 1.5e-08M* | · | · | 1.9e-08M*
CCCCCCCC#Cc1ccccc1/C=N/S(=O)C(C)(C)C (stereo not given) | 3%[11.4 µM] | -3%[11.4 µM] | · | · | 0%[11.5 µM] | ·
CN(C)Cc1ccccc1-c1nc(NCc2cccs2)c2ccccc2n1 | 21% | 4% | i | ? | 2% | i
C=C(C)C(=O)OCCCCCC | -3% | 6% | · | -9% | 2% | ·
CCOC(=O)N/N=C1/C[C@@H](O)[C@@H](O)[C@@H]2[C@@H]3C(=O)N(Cc4ccc5c(c4)OCO5)C(=O)[C@H]3CC[C@@H]12 | -2%[11.4 µM] | 0%[11.4 µM] | · | · | -1%[11.5 µM] | ·
Cc1cccc(NC(=O)C23CCC(C)(/C(=N/O)C2)C3(C)C)c1 (stereo not given) | 2% | -4% | ? | 9% | -1% | 1.5e-08M*
CCC(Sc1ccc2nnc(-c3ccc(F)cc3)n2n1)C(=O)O (stereo not given) | 25µM* | 32µM* | ? | -11% | 0% | ?
CC(=O)Oc1ccc(N2C(=O)C3C(C2=O)C2(C)C=CC3(C)O2)cc1 (stereo not given) | 0.2µM* | ? | · | ? | 0% | ·
C=CCN1CCc2cc(O)c(O)cc2[C@H](c2ccccc2)C1 | ? | 32µM* | i | ? | 0% | i
O=C(c1cccc(F)c1)N1CCC2(CCCN(c3ncccn3)C2)CC1 | 11% | -18% | i | 8% | 0% | i
Cc1ccc(S(=O)(=O)N[C@H](C(=O)O)C(C)C)cc1 | 13%[11.4 µM] | 7%[11.4 µM] | i | -4%[7.6 µM] | 2%[11.5 µM] | i
O=C(c1csnn1)N1CCC2(CC1)CN(c1ccccn1)C2 | -10% | 32µM* | i | ? | 0% | i
Cc1noc(C)c1CSc1nc2sc(C)c(C)c2c(=O)n1-c1ccccc1 | 18% | 5% | i | ? | 0% | i
CCOC(=O)C1CCN(C(c2cccc(F)c2)c2sc3nc(C)nn3c2O)CC1 (stereo not given) | ? | 80% | · | ? | 2% | ·
Cc1ccc2oc(-c3ccc(NC(=O)CC(C)C)cc3)nc2c1 | ? | 32µM* | · | 2% | 0% | ·
Cc1nc(C)c(C(=O)C2=C(O)C(=O)N(CCN3CCOCC3)C2c2cccs2)s1 (stereo not given) | -14% | -1% | i | ? | 2% | i
CCn1nc(NC(=O)c2ccncc2)c2cc3cc(C)ccc3nc21 | -8% | 4% | ? | 2µM* | 9% | ?
SMILES | HADH2 inhib | HSD17B inh | 4MU fluor | CRE Fsk mod | AID923 | A350 fluor
O=C(O)c1cc(O)c2c(c1)C(=O)c1cccc(O)c1C2=O | -7% | 13µM*! | i | ? | 1% | i
Cc1nc2ccccn2c1P(=O)(N1CCCCC1)N1CCCCC1 | 22% | 25µM* | i | ? | 1% | i
COC(=O)N1CCC2(CC1)CN(C(=O)Nc1cccc(F)c1)C2 | 4% | 1% | ? | -5% | -1% | ?
Cc1ccc(Nc2cc(C)nc3nc(C)nn23)cc1 | -1% | -1% | · | ? | -4% | ·
CN1CCOC(c2ccccc2)c2ccccc2C1 (stereo not given) | · | 4% | · | · | 0% | ·
C=CCc1ccc(OC)c(OC)c1 | -3% | -1% | · | -5% | -1% | ·
O=C(O)c1cc2ccccc2c(Cc2cc3ccccc3c(C(=O)O)c2O)c1O (tested in a mixture with another compound) | -18%[25.6 µM] | 13µM* | ? | ? | -2%[25.7 µM] | ?
CCOC(=O)c1c(C)n(C)c2ccc(OC(=O)c3ccoc3)cc12 | -4% | -8% | i | ? | 0% | ?
CCOC(=O)C1CCN(c2cc(C)nc3cc(-c4cccc(F)c4)nn23)CC1 | ? | 25µM* | 1.4e-07M* | ? | 10% | 1e-07M*
O=C1CCCC=C1[C@H](O)c1ccc([N+](=O)[O-])cc1 | 5%[11.4 µM] | 6%[11.4 µM] | · | · | 1%[11.5 µM] | ·
N#Cc1nc(-c2ccc(Cl)cc2)oc1NCCc1ccccn1 | -10% | 0.79µM* | ? | 20% | -2% | ?
CCSc1nc2sc3c(c2c(=O)n1C1CCCCC1)CCN(C)C3 | · | · | 2.1e-08M* | · | · | 2.5e-08M*
Cc1cc(N2CCN(C(=O)c3ccco3)CC2)n2ncc(-c3ccccc3)c2n1 | -174% | 0% | 5.7e-08M* | ? | 1% | 1.5e-08M*
CCn1c(=O)c2c(nc3n2CC(C)CN3CCc2ccccc2)n(C)c1=O (stereo not given) | -6% | 3% | i | 6.3µM* | 0% | i
COc1cccc2sc(Nc3nc(-c4ccccn4)cs3)nc12 | -16% | -25% | ? | -28% | 2% | ?
CCOc1cc(S(=O)(=O)NCc2ccco2)c(OCC)cc1-n1cnnn1 | ? | 32µM* | i | 5% | -1% | ?
O=C(c1csnn1)N1CCC2(CCCN(c3ccccc3)C2)CC1 | -10% | 1% | 3.8e-08M* | -6% | 0% | 4.6e-08M*
COC(=O)CNC(=O)C1(C)C=CC2(CCCCC2)N1C(C)=O (stereo not given) | -2% | 3% | · | 0% | 1% | ·
CCOC(=O)CC(=O)CSc1nc(-c2cccnc2)cc(C)c1C#N | -10% | ? | ? | ? | 7% | ?
COC(=O)[C@@]1(Cc2ccccc2)[C@H]2c3cc(C(=O)N(C)C)n(CCN4CNCC4=O)c3C[C@H]2CN1C(=O)c1ccccc1 | 4% | -9% | · | -13% | 0% | ·
CCOC(=O)CCP(=O)(O)C(O)c1ccc(OC)cc1 (stereo not given) | 19% | -6% | 2.2e-08M* | ? | 5% | 2.9e-08M*
